Screening data from PubChem BioAssay.
IP6K1 inh: Primary qHTS assay for small molecule inhibitors of Inositol hexaphosphate kinase 1 (IP6K1) | Inositol hexakisphosphate kinase 1 (Homo sapiens), Q92551 | IP6K1 kinase, ADP-Glo luminescence, 2 h; active compounds read low | activity change, % (series mostly up to about 58 µM) | 0.81% of 140,000 active; in the data active means activity change below about -25%; further: on the % scale 0 is the no-effect control and ±100 the full control effect
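ADP-Glo luminescence measures ADP made by human IP6K1 during a 2 h RT reaction with ATP/IP6 (mix at 1.3 mM/130 uM); top library doses 57.5 and 19.1 uM final.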
KDM5B inhibitor: Primary screen for KDM5B Histone Demethylases FDH-coupled qHTS; Lysine-specific demethylase 5B (Homo sapiens), Q9UGL1; KDM5B demethylase, FDH-coupled NADH fluorescence (FDH is formaldehyde dehydrogenase); Potency, µM (titrated, usually from 57.7 µM), actives largely listed as inhibitors; 2.6% of 220,000 active; further: potency means the concentration at half of the fitted maximal effect; 0% is about no effect; nearly all actives have a fitted effect of over 70% in size
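KDM5BΔAP (200 nM final) in 50 mM HEPES pH 7.5, 0.01% Tween-20 was preincubated 10 min at RT with compound over a concentration range. Substrate mix (H3K4me3 12.5 µM, α-KG 25 µM, Fe²⁺, ascorbate, NAD⁺, FDH) was added, and NADH fluorescence change over 30 min gave dose-response curves.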
SNCA expr inhib: Primary qHTS assay for inhibitors of alpha-synuclein gene (SNCA) expression; 0.17% of 140,000 active; HEK-293 SNCA-luciferase knock-in, luminescence, 24 h; Potency, µM (titrated, usually from 57.2 µM), without a hit: at the highest dose activity change, negative = inhibition, actives largely listed as inhibitors;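 further: potency means the concentration at half of the fitted maximal effect; plate controls were DMSO cells for no effect and cell-free wells for full effect; nearly all actives have a fitted effect of over 45% in size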
HEK293 viab: GF-AFC viability counterscreen for inhibitors of alpha-synuclein gene (SNCA) expression; Potency, µM (highest dose often 57.1 µM), for inactives: at the top dose activity change, negative = cytotoxicity, usual class: cytotoxic; 0.12% of 150,000 active; HEK-293-SNCA-luc viability, GF-AFC fluorescence, 24 h;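 further: potency means the concentration at half of the fitted maximal effect; 0% = DMSO-treated cells and -100% = medium-only wells without cells; nearly all actives have a fitted effect of over 30% in size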
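Cytotoxicity counterscreen: after 24 h compound treatment of genome-edited SNCA-luciferase HEK-293 cells, live-cell protease substrate GF-AFC read by fluorescence after 30 min; activity scaled between DMSO (0%) and medium-only (-100%), curves Hill-fitted.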
Starred values were filed as active, the others as inactive; i = inactive; ? = inconclusive; . = no result given; [ ] = remark or other dose. This is a sample that favours compounds with a hit; in the whole collection about 2.8% have one here. Unless noted, the call rests on the fitted dose curve; in most records, active means well fitted curve in the direction sought with a large enough effect; inconclusive means small, poorly fitted or top-dose-only effect, or another doubt; inactive means no such curve, though single readings can be large; an effect the other way counts as inactive or inconclusive.

SMILES	IP6K1 inh	KDM5B inhibitor	SNCA expr inhib	HEK293 viab
Cc1cc2cc(-c3c(C)noc3C)nc(-c3cccc([S+](C)(=O)[O-])c3)c2o1	-11	32µM*	83%[87.6 µM]	-19%[87.6 µM]
O=C(Cn1ccn2nc(-c3ccc(F)cc3)c(CO)c2c1=O)Nc1ccccc1Cl	3	28µM*	-7%	2%
O=c1ccc(N2CCC(NS(=O)(=O)c3ccc(Cl)s3)CC2)nn1CC1CC1	-2	14µM*	-31%	-5%
CCc1noc(-c2ccn3c(CNC(=O)c4cc(C)ccc4C)nnc3c2)n1	-1	25µM*	6%	-11%
CCOCCCNC(=O)c1ccc2nc(C)c(C)nc2c1	.	i	.	.
Cc1ccc(C(=O)N2CCCC3(C2)C(=NC2CCCC2)NC(=O)N3c2cccnc2)cc1 (configuration not stated)	-9	i	39%	2%
O=C(O)CCn1ncc2cc(OCC3CCN(C(=O)Oc4ccccc4Cl)CC3)ccc21	-8	i	-11%	2%
Cc1cccc(NC(=O)N2CCc3c(c4ccccc4n3C)C2)c1C	-7	22µM*	-6%	-4%
CCCCC(CC)C(=O)Nc1c(F)c(F)c(F)c(F)c1F (configuration not stated)	.	i	.	.
O=C(Cc1cccc(F)c1)NC1CCN(c2cc(-c3cccs3)[nH]n2)C1 (configuration not stated)	-3	?	12%	-4%
COc1ncccc1Nc1cnc2ccc(N(C)Cc3ccc(F)cc3)nn12	-12	32µM*	?	9%[87.6 µM]
COc1ncccc1-c1cnc2[nH]cc(CC(=O)NC3CC3)c2c1	-16	?	42%[87.6 µM]	-15%[87.6 µM]
CC1=C[C@@H](CC#N)[C@H](C(C)C)C[C@H]1CC(=O)NCc1ccccc1	8	i	-9%[87.6 µM]	4%[87.6 µM]
CCn1c(CO)nnc1C1CC(NC(=O)c2ccccc2-n2cccn2)C1 (configuration not stated)	32	i	-9%	-1%
Cc1cn2cc(CNC(=O)c3ccc(CN4CCCN(C)CC4)[nH]c3=O)nc2s1	14	28µM*	?	-4%
Cc1ccc(NC(=O)CSc2nc3cc([N+](=O)[O-])ccc3o2)cc1	.	i	.	.
COc1cccc(CC(=O)N2CC(CNc3ccccc3)C3(C2)CN(c2ccccc2)C3)c1 (configuration not stated)	10	18µM*	-23%	-19%
CCc1noc(-c2ccn3c(CNC(=O)c4ccoc4)nnc3c2)n1	-1	28µM*	4%	4%
COCc1ncc(C)n1C1CCCN(C(=O)CCn2nc(C)cc2C)C1 (configuration not stated)	-5	.	-21%	14%
COc1ccccc1-c1nc(C(=O)N2CCOCC2)n2ccncc12	-7	100µM*	3%	-4%
O=C(Cc1c[nH]c2ncc(-c3ccccc3)cc12)NCc1ccncc1	-15	28µM*	7%[87.6 µM]	2%[87.6 µM]
COc1ccc(-c2nc(C)nc3c2CCN(Cc2ccnn2C)CC3)cc1	1	20µM*	-4%	-13%
CC(C)c1ccc(-c2noc(CSc3nnc(C4COc5ccccc5O4)o3)n2)cc1 (configuration not stated)	.	i	.	.
COc1ccc(-c2noc([C@@H]3C[C@@H](O)CN3Cc3cc4ccccc4o3)n2)cc1	3	32µM*	38%[87.6 µM]	-10%[87.6 µM]
COCCNc1nc2c(S(=O)(=O)c3ccc(C(C)C)cc3)nnn2c2ccccc12	15	?	-2%	10%
SMILES	IP6K1 inh	KDM5B inhibitor	SNCA expr inhib	HEK293 viab
CC1=C[C@@H](CNc2ccccn2)[C@H](C(C)C)C[C@H]1Cc1nnc(-c2cncn2C)o1	-4	35µM*	?	-28%[87.6 µM]
COc1cccc(-c2ccccc2NC(=O)C2CCN(Cc3cc(OC)ccc3O)CC2)c1	19	16µM*	-30%	-30%
CCc1noc(-c2cccn3c(CNC(=O)c4ccc(F)cc4)nnc23)n1	11	25µM*	-22%	-1%
COCc1ccc2c(c1)c(OC(C)(C)C(=O)NC1CC1)nn2CCC(C)C	-7	40µM*	-39%[87.6 µM]	-1%[87.6 µM]
NC(=O)CN1CCC(C(=O)NCc2cn3cccnc3n2)CC1	21	28µM*	-21%	0%
Cc1ccc(C(=O)NCc2nnc3ccc(-c4ccc(Cl)cc4)nn23)s1	9	16µM*	?	-13%
O=C(Cc1cccc(Cl)c1)NC1CCN(c2cc(-c3cccs3)[nH]n2)C1 (configuration not stated)	10	4µM*	2%	-3%
O=C(c1ccc(-c2ccco2)cc1)N1CCOC(c2ccccc2)C1 (configuration not stated)	7	28µM*	16%	6%
Cc1nc(CCCNC(=O)[C@H]2CNC[C@@H](C(=O)N3CCOCC3)C2)sc1C	-6	i	8%	0%
O=C(NC1CCCC1)c1ccc2c(c1)n(Cc1cccc(F)c1)c(=O)c1ccnn12	-9	?	4%	-17%
Cc1ccc(-c2ccccc2CN2CCC(C(=O)N3CCN(c4ncccn4)CC3)CC2)cc1Cl	-8	.	?	-14%
Cc1cc(CN(C)c2ccc(-c3nc(-c4ccccc4F)no3)cn2)on1	-2	32µM*	2%	0%
Cn1ncc2c(C(=O)N3CCOCC3)cc(-c3ccc([S+](C)(=O)[O-])cc3)nc21	-3	?	-5%	-11%
COc1ccc(-c2nc(CSCC(=O)N3CCN(c4cc(Cl)ccc4C)CC3)c(C)o2)cc1	6	?	?	?
COCCCNC(=O)c1ccc2nccn2c1	5	.	-12%[87.6 µM]	2%[87.6 µM]
COCCN1Cc2ccc(NCc3ccccc3)nc2C(C)(C(=O)NCc2ccccc2)C1 (configuration not stated)	7	28µM*	-21%	8%
NC(=O)C1CCN(c2cc(-c3noc([C@@H]4CCCN4Cc4cccnc4)n3)ccn2)CC1	17	40µM*	29%[87.6 µM]	-4%[87.6 µM]
COCCn1cnc2ccc(-c3ccccc3)nc2c1=O	-6	35µM*	36%[87.6 µM]	8%[87.6 µM]
c1ccc(-c2cc3c(cn2)NCCN(CC2CC2)C3)cc1	-7	35µM*	78%[87.6 µM]	-24%[87.6 µM]
CC(C)c1ccc(C2=NN(c3ccccc3)C(=O)CC2)cc1	.	i	.	.
COc1nc2cc(C)c(C)cc2nc1C(=O)Nc1ccc(Br)cc1	.	i	.	.
CCN(CCOc1ccc(F)cc1)C(=O)c1cnc(NC(C)C)nc1	-3	28µM*	1%	2%
O=C1CCN(Cc2ccncc2)CCCC(C(=O)N2CCN(c3ccccn3)CC2)CCN1 (configuration not stated)	-7	?	-20%	0%
Cc1ccc(NC(=O)Cn2nc3ccc(S(=O)(=O)C(C)(C)C)nn3c2=O)cc1C	.	i	.	.
Cc1ccc(Cc2c(C)nc3c(C(=O)N4CCC(Cc5nncn5CC5CC5)CC4)cnn3c2C)cc1	13	28µM*	-22%	2%
O=S(=O)(NCC1Cn2cccc2CN1Cc1cccnc1)c1ccc(F)cc1 (configuration not stated)	-10	28µM*	6%	13%
COc1ccc(-c2ccc3nnc(CNC(=O)Cc4cccc(F)c4)n3n2)cc1	2	?	23%	-15%
CC(=O)N1CCN(C(=O)c2cc3ccccc3[nH]c2=O)CC(O)C1 (configuration not stated)	-11	28µM*	-15%	-3%
Cc1cn2nc(C(=O)N3CCC(NC(=O)c4ccc(Cl)cc4)CC3)cc2c(=O)[nH]1	9	?	-11%	8%
